In PubChem BioAssay:

Tested on: Human papillomavirus type 1a E7 protein (residues 1-88)
Experiment: HPV1a E7 small-molecule binders, primary screen, biochemical, small-molecule microarray, residues 1-88, 635 nm (AID 1129)
Conditions: small-molecule microarray binding, fluorescence 635 nm; higher = more signal

SMILES	composite z-score
CC(=O)NCCCC[C@@H]1NC(=O)[C@H]2C[C@@H](C(=O)NCCCCCC[N+](C)(C)C)[C@@H](c3cccc(OCCO)c3)N2C1=O	0.614
COC(=O)[C@@]1(Cc2ccc(F)cc2)[C@H]2c3cc(C(=O)N(C)C)n(CCc4ccccn4)c3C[C@H]2CN1C(=O)c1ccccc1	1.25
CN(C)CCCNC(=O)[C@@]1(Cc2ccccc2I)c2ccccc2C(=O)N(Cc2ccccc2C(F)(F)F)[C@H]1c1ccc(CO)cc1	0.794
NC(=O)NCC#Cc1ccc2c(c1)[C@]1(C(=O)N2)[C@H](C(=O)N2CCCCCCC2)[C@H]2C(=O)O[C@H](c3ccccc3)[C@H](c3ccccc3)N2[C@@H]1c1ccc(OCCO)cc1	1.14
O=C(O)[C@@]1(Cc2ccccc2)N=C(c2ccc(OCCCO)cc2)O[C@H]1c1ccccc1	-0.112
CCOC(=O)C1=CCC(c2ccc([N+](=O)[O-])cc2)N(S(=O)(=O)c2ccc(C)cc2)C1 (stereo unspecified)	0.915
COCCOC(=O)N1C(=O)[C@@]2(c3cc(C#CCCO)ccc31)[C@H](c1ccc(O)cc1)N1[C@H](c3ccccc3)[C@H](c3ccccc3)OC(=O)[C@H]1[C@@H]2C(N)=O	0.215
COc1ccc(C(O)C2C=CC3C(=O)NC(=O)C3N2Nc2ccccn2)cc1OCc1ccccc1 (stereo unspecified)	0.502
O=C1OCC=C[C@H]2OC34C=CCN(c5ccc6ccccc6c5)C(=O)[C@H]3N(CCCO)C(=O)[C@@H]4[C@@H]12 (stereo partly specified)	-0.92
CCC[C@@H]1C=C(C(=O)O)[C@H](c2ccc(C)cc2)N1S(=O)(=O)c1ccc(C)cc1	1.29
COC(=O)c1ccc(C23CC2(C(NP(=O)(c2ccccc2)c2ccccc2)c2ccccc2)C3)cc1 (stereo unspecified)	1.14

Target: Focal adhesion kinase 1 (Homo sapiens) (UniProt Q05397)
Sequence (Q05397 whole entry, looked up): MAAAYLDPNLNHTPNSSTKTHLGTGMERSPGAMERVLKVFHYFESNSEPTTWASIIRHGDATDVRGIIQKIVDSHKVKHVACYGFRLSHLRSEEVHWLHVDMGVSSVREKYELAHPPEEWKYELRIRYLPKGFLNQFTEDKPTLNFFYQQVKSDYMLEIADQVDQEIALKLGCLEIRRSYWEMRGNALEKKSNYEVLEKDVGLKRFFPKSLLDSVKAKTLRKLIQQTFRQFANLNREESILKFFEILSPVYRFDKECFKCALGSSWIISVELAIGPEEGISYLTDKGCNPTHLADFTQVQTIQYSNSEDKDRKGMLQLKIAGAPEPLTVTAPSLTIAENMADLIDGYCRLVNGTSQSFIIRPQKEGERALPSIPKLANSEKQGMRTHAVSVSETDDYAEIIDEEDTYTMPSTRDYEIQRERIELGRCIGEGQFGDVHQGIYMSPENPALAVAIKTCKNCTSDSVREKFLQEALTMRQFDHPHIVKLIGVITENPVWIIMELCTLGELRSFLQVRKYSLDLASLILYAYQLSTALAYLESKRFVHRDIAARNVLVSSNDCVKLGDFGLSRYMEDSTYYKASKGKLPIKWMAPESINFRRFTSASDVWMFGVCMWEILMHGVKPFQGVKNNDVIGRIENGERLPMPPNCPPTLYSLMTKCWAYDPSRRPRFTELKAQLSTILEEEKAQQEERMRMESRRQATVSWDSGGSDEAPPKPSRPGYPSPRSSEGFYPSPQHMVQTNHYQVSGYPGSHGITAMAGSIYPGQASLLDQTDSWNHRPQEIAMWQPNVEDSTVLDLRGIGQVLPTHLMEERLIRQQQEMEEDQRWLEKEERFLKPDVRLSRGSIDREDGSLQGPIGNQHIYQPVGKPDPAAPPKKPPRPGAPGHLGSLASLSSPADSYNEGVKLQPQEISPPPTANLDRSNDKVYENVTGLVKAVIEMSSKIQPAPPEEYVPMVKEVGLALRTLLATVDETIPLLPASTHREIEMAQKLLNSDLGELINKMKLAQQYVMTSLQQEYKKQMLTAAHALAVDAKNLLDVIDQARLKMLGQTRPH
Experiment: PTK2 protein binding on printed compound slides – biochemical, small-molecule microarray, 635/667 nm fluorescence, BSA, DTT, primary screen (AID 1130);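 also: composite of spot emission at 667 nm and signal to noise over triplicate slides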
Conditions: 635 nm fluorescence, higher = more signal

SMILES	composite z-score
O=C1O[C@H](c2ccccc2)[C@H](c2ccccc2)N2[C@H]1[C@@H](C(=O)N1CCN(c3ncccn3)CC1)[C@]1(C(=O)Nc3ccccc31)[C@H]2c1ccc(OCCO)cc1	0.429
C=CCNC(=O)[C@@H]1[C@H]2C(=O)O[C@H](c3ccccc3)[C@H](c3ccccc3)N2[C@H](c2ccc(OCCO)cc2)[C@@]12C(=O)Nc1ccccc12	0.102
CC(C)C[C@@H]1NC(=O)[C@@H]2C[C@H](C(=O)NCCCCCC[N+](C)(C)C)[C@H](c3ccc(O)cc3)N2C1=O	0.11
CCCC[C@H]1OB(O)C[C@H]2C1=C(C)C[C@H]1C(=O)N(Cc3ccccc3)C(=O)[C@H]12	0.553
COc1ccc(C#Cc2ccc3c(c2)[C@]2(C(=O)N3)[C@H](C(=O)NC[C@H](O)c3ccccc3)[C@H]3C(=O)O[C@H](c4ccccc4)[C@H](c4ccccc4)N3[C@@H]2c2ccc(OCCO)cc2)cc1	0.303
COCCOC(=O)N1C(=O)[C@@]2(c3cc(C#CCNC(N)=O)ccc31)[C@H](c1ccc(O)cc1)N1[C@H](c3ccccc3)[C@H](c3ccccc3)OC(=O)[C@H]1[C@@H]2C(=O)Nc1nc2ccccc2s1	0.387
COC(=O)[C@@]1(Cc2ccccc2)[C@H]2c3cc(C(=O)N4CCCC4)n(Cc4ccc(C)o4)c3C[C@H]2CN1C(=O)c1ccccc1	0.752
COc1cc2c(cc1OC)CN(C(=O)[C@@H]1[C@H]3C(=O)O[C@H](c4ccccc4)[C@H](c4ccccc4)N3[C@H](c3ccccc3OCCO)[C@@]13C(=O)Nc1ccc(C#CCNC(N)=O)cc13)CC2	1.33
COC(=O)[C@@]1(Cc2ccc(OC)cc2)[C@H]2c3cc(C(=O)N(C)C)n(Cc4c(OC)[nH]cc(C)c4=O)c3C[C@H]2CN1C(=O)c1ccccc1	0.66
COCCOC(=O)N1C(=O)[C@@]2(c3cc(C#CCCO)ccc31)[C@H](C(=O)NC[C@H](O)c1ccccc1)[C@H]1C(=O)O[C@H](c3ccccc3)[C@H](c3ccccc3)N1[C@@H]2c1ccc(O)cc1	0.148
COC(=O)[C@]1(Cc2ccccc2N=[N+]=[N-])N=C(c2ccc(OCCCO)cc2)O[C@@H]1c1ccccc1N=[N+]=[N-]	0.188
[N-]=[N+]=NCc1ccccc1[C@@H]1OC(c2ccc(OCCCO)cc2)=N[C@]1(Cc1ccccc1N=[N+]=[N-])C(=O)NCc1ccccc1	0.562
Cc1ccc(S[C@]2(C(=O)NC3CC3)CC(=O)N(C3CCCCC3)[C@@H]2c2ccc(CO)cc2I)cc1	0.176
CC(C)NC(=O)[C@@H]1c2ccccc2C(=O)N(Cc2ccccc2)[C@H]1c1ccc(CO)cc1	0.512
[N-]=[N+]=NCc1ccccc1[C@H]1OC(c2ccc(OCCCO)cc2)=N[C@@]1(CCS(=O)(=O)c1ccccc1)C(=O)N1CCOCC1	0.176
